The source of these data is PubChem BioAssay AID2444 (National Center for Advancing Translational Sciences (NCATS), 2010).

This is one part of the list. Results filed as inconclusive are left out. Calls of active or inactive are those of the source. Calls come from the whole dose curve.

Chain of Thyroid hormone receptor beta (Homo sapiens) (P10828 whole entry, looked up, the tested form may be a part): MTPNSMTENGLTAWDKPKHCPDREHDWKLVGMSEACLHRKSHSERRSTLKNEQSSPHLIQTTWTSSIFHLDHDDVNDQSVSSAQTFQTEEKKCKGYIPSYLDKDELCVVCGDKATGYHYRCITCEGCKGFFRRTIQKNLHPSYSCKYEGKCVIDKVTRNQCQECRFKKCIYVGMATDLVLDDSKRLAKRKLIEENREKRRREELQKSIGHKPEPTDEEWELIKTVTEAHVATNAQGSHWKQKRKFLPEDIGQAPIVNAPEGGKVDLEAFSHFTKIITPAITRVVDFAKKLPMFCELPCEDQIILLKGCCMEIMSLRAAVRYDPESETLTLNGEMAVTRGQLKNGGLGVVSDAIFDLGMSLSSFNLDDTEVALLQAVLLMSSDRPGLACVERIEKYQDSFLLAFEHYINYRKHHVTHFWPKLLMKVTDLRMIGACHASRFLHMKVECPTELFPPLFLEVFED

This assay addresses Thyroid hormone receptor beta (Homo sapiens) (UniProt P10828). In words: Protein Interaction Secondary Assay for Inhibitors of the Interaction of Thyroid Hormone Receptor and Steroid Receptor Coregulator 2, Alpha Screen. The conditions noted are these: AlphaScreen TRb LBD-SRC2 peptide binding, luminescence. From the text:
NIH Molecular Libraries Probe Production Network [MLPCN] NIH Chemical Genomics Center [NCGC] MLPCN Grant: DK058080 Assay Provider: R. Kip Guy, St. Jude Children's Research Hospital NCGC Assay Overview: Thyroid receptor (TR) regulates many homeostatic processes including basal metabolism, cardiovascular function, body weight, and lipid trafficking. TR modulators are potential therapeutics for obesity and hyperlipidemias but current thyroid analogs have undesirable side effects, particularly cardiac stimulation. To confirm that inhibitors specifically prevent the interaction of TR with the steroid receptor coregulator 2 (SRC2), an orthogonal TR-SRC2 interaction assay using Alpha Screen (PerkinElmer) was employed. […] Small molecule inhibitors that block the interaction of TR and SRC2 are detected by a decrease in chemiluminescence.
NCGC Assay Protocol Summary: Fifteen uL/well of 100 nM TRb and 100 nM SRC2-2-peg2-biotin in buffer (25 mM HEPES, 100 mM NaCl, 1 mM DTT, 0.1% BSA, 0.01% NP-40) was dispensed into white 384 well Optiplates (PerkinElmer). […] After 30 min incubation, 5 uL of streptavidin donor beads were added and after 90 min incubation, the plates were read by an Envision (Perkin Elmer) to detect luminescence of the donor and acceptor bead interaction (680 nm excitation and 520-620 nm emission).
On to `O=C(COC(=O)c1cccc([N+](=O)[O-])c1)NC1C2CC3CC(C2)CC1C3` (stereo unspecified), for which the outcome was inactive.
